About 83,000 compounds went through this panel and 20% of them were active in at least one assay; those are over-represented in the sample as a whole.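 Step 1: grow cells in 96-well plates. Step 2: add test compound at a single concentration. Step 3: incubate 48 h. Step 4: record percent growth.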 Unmarked numbers belong to inactive results. Calls of active or inactive are those of the source. Rule for the calls: active = growth percent below 10; inactive = the rest.
Experiments:
Test in all cases: NCI-60 one-dose screen, 48 h (100 = growth as untreated, 0 = no growth, -100 = all killed)
Settings in all cases: 10 µM unless noted
RPMI-8226 leukemia = test system: RPMI-8226 leukemia
OVCAR-8 ovarian = test system: OVCAR-8 ovarian
OVCAR-5 ovarian = test system: OVCAR-5 ovarian
OVCAR-4 ovarian = test system: OVCAR-4 ovarian
SK-OV-3 ovarian = test system: SK-OV-3 ovarian
IGROV1 ovarian = test system: IGROV1 ovarian
OVCAR-3 ovarian = test system: OVCAR-3 ovarian
HS 578T breast = test system: HS 578T breast
NCI/ADR-RES ovarian = test system: NCI/ADR-RES ovarian
T-47D breast = test system: T-47D breast

Structure (SMILES)	growth (RPMI-8226 leukemia)	growth (OVCAR-8 ovarian)	growth (OVCAR-5 ovarian)	growth (OVCAR-4 ovarian)	growth (SK-OV-3 ovarian)	growth (IGROV1 ovarian)	growth (OVCAR-3 ovarian)	growth (HS 578T breast)	growth (NCI/ADR-RES ovarian)	growth (T-47D breast)
O=C(O)c1ccc(NC(=O)c2ccc(Nc3ccnc(C(F)(F)F)c3)cc2)cc1	98.3%	102%	107%	103%	98.9%	105%	104%	96.8%	102%	93.8%
O=C(CCc1nnc(SCc2ccccc2)s1)c1nc2ccccc2[nH]1	82.9%	98.7%	99.2%	85.7%	103%	103%	106%	106%	87.1%	95%
CSc1nnc(C2=CC(=O)c3ccccc3C2=O)n1-c1ccccc1	72.2%	94.6%	113%	99.2%	93.7%	80.4%	91.6%	112%	98%	78.4%
Cc1ccccc1-c1cc(Cc2ccccc2O)c(=O)[nH]n1	78.6%	91.8%	118%	106%	253%	86.6%	100%	104%	111%	200%
COc1ccc2c(c1)C(=O)c1c-2c(OCCCN(C)C)nc2cc(Br)ccc12	73.4%	3.85% (active)	-46% (active)	88.6%	81.3%	71.3%	89.1%	81.4%	65.6%	84%
O=C(CCc1nnc(Cn2cncn2)o1)c1nc2ccccc2[nH]1	108%	107%	107%	111%	116%	118%	122%	127%	105%	108%
O=C(c1nn(-c2ccc(Cl)cc2)cc1O)n1nc(C(F)(F)F)cc1-c1ccccc1	-10.4% (active)	22.9%	58.7%	29.2%	23.2%	34.9%	-1.65% (active)	15.8%	19.4%	44.9%
O=C(O)c1ccc(NC(=O)c2cccc(Nc3ccnc(C(F)(F)F)c3)c2)cc1	98.3%	98.9%	103%	98.1%	105%	106%	104%	98.3%	107%	94.3%
COc1cc(/C=C/C(=O)N2CCN(C(=O)/C=C/c3ccccc3)CC2)cc(OC)c1OC	95.5%	98.1%	117%	97.1%	122%	115%	120%	113%	108%	110%
Fc1ccc(-c2nnc(/C=C/c3cn(-c4ccccc4)nc3-c3ccccc3)o2)cc1	104%	98.2%	82.2%	114%	85.5%	97.7%	119%	96.9%	88.2%	72.6%
COC1=CC(c2ccc[nH]2)=N/C1=C\c1[nH]c(C)c(C(=O)CCC(=O)Oc2ccc3c(c2)CCC2C3CC[C@]3(C)C(=O)CC[C@@H]23)c1C (stereo not given in full)	68.3%	80.8%	55.6%	67.7%	85.5%	79.5%	89.1%	69.8%	82.3%	79.2%
NNC(=O)C1CC2c3ccccc3C1c1ccccc12 (stereo not given)	90.1%	102%	99.4%	106%	112%	110%	102%	102%	103%	112%
C=C1c2c(C)nn(-c3ccc(C#CCOC4OC(CO)C(O)C(O)C4O)cc3)c2N(C)C23C[C@H]1C1(C)c4c(C)nn(-c5ccc(C#CCOC6OC(CO)C(O)C(O)C6O)cc5)c4N(C)C(C)(C[C@H]12)C3 (stereo not given in full)	-36.4% (active)	12%	51%	14.7%	15.3%	24.7%	3.73% (active)	1.04% (active)	77.2%	7.11% (active)
COc1ccc(-c2cnnn2-c2cc(OC)c3c(c2)OCO3)cc1	9.18% (active)	13.1%	45.1%	64.7%	-1.59% (active)	17.9%	-37.5% (active)	5.54% (active)	12.1%	50.3%

From PubChem BioAssay (NCI)
